Data reported in PubChem BioAssay.

assay: binders from COS7 lysate, DM2A8 probe, primary screen, torsin A project, cell lysate, small-molecule microarray, fluorescence 635/667 (AID 1065); conditions: higher = more signal, COS7 lysate expressing mutant human TOR1A

Row | SMILES | composite z-score
1 | C[C@@H](c1ccccc1)N1C(=O)[C@H]2[C@H]3[C@H](O)C=CC(=O)[C@@H]3CC[C@H]2C1=O | 0.0994
2 | CCCC[C@H]1OB(O)C[C@H]2C1=C(C)C[C@H]1C(=O)N(C)C(=O)[C@H]12 | 0.441
3 | CCCCc1nc2c(c3c1C[C@H](C)OC3)CN(CCC(C)C)CC2 | 0.252
4 | C/C=C\[C@@H](NCc1ccccc1Br)[C@@H](O)Cc1ccccc1 | -0.441
5 | CC(=O)C[C@H](O)[C@@H](NC(=O)OC(C)(C)C)C(C)C | -0.627
6 | CC(C)=CCCC(C)=CCON=C1C[C@@H](O)[C@@H](O)[C@@H]2[C@@H]3C(=O)N(C[C@@H]4CCCO4)C(=O)[C@@H]3CC[C@@H]12 | 1
7 | CCOC(=O)NN=C1C[C@@H](O)[C@@H](O)[C@@H]2[C@@H]3C(=O)N(C(C)(C)C)C(=O)[C@@H]3CC[C@@H]12 | 0.721
8 | COCCCNC(=O)[C@]1(Cc2ccccc2)N=C(c2ccc(OCCCO)cc2)O[C@@H]1c1ccccc1 | -0.0225
9 | CC(C)=NOCc1ccc(-c2cc(-c3ccccc3)no2)cc1 | -0.191
10 | COCCCNC(=O)[C@@]1(Sc2ccc(C)cc2)CC(=O)N(Cc2ccccc2)[C@@H]1c1ccc(CO)cc1I | 0.258
11 | COc1ccc(-c2ccc3c(n2)CCCN3CC(O)CN2CCCc3nc(C)c(C)cc32)cc1 (stereo unspecified) | 1.55
12 | CC(=O)OC[C@H]1O[C@H](CC=NOC[C@@H](C)[C@H](OCc2ccccc2)C(C)C)C=C[C@@H]1OC(C)=O | -0.141
13 | CC(CCC(=O)OC[C@H]1O[C@H](C#Cc2ccccc2)C=C[C@@H]1Oc1ccc(C)cc1)=NO[C@@H](C)c1cn([C@H](CO)Cc2ccccc2)nn1 | 0.0364
14 | COc1ccc([Si](C)(C)[C@H]2[C@H](CCO)O[C@@]3(C(=O)N(Cc4cccc(NC(=O)[C@H](C)O)c4)c4ccccc43)[C@@H]2C)cc1 | 0.634

assay: binders of probe aFGF2 on microarray, primary screen, stem cell growth factor project, biochemical, small-molecule microarray, fluorescence 635/667 (AID 1067); conditions: higher = more signal;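 also: measures binding of biotinylated aFGF2 protein to printed compounds on slides; z-score merges feature fluorescence and signal-to-noise across triplicate slides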

Row | SMILES | composite z-score
15 | CC(C)CON=C1[C@H]2CCn3c(=O)n(-c4ccccc4)c(=O)n3[C@H]2[C@H](O)[C@@H]2O[C@H]12 | -0.102
16 | O=C1C[C@@H](O)[C@@H](O)[C@@H]2[C@@H]3C(=O)N(c4cccc(Oc5ccccc5)c4)C(=O)[C@@H]3CC[C@@H]12 | -0.0598
17 | CO[C@H]([C@@H](C)[C@H](OC)c1ccccc1)[C@H](C)[C@@H](OC)[C@H](C)C(C)=O | -0.0785
18 | Cc1ccc(S[C@]2(C(=O)NCC(F)(F)F)CC(=O)N(Cc3ccccc3Cl)[C@@H]2c2ccc(CO)cc2I)cc1 | -0.122
19 | O=C1O[C@@H](c2ccccc2)[C@@H](c2ccccc2)N2[C@@H](c3ccc(O)cc3)[C@]3(C(=O)Nc4ccccc43)[C@@H](C(=O)O)[C@H]12 | -0.0969
20 | COCCNC(=O)OCC1CCCC2(CC(OC(=O)NCCc3ccc(F)cc3)CC(CCC(=O)N[C@@H](C)C(=O)OC)O2)O1 (stereo partly specified) | -0.132
21 | CCCNC(=O)[C@@H]1c2ccccc2C(=O)N(c2ccc(C)cn2)[C@H]1c1ccc(CO)cc1 | -0.176
22 | CCOC(=O)[C@H](CC(C)C)NC(=O)CCC1CC(OC(=O)NCCc2ccc(F)cc2)CC2(CCCC(COC(=O)NCc3ccccc3)O2)O1 (stereo partly specified) | 0.0131
23 | CCOC(=O)CCN1C(=O)[C@H]2[C@H]3[C@H](O)[C@H](O)CC(=O)[C@H]3CC[C@H]2C1=O | -0.128
24 | C=CCC(OC(C)=O)[C@@H]1[C@@H](N(Cc2cc3ccccc3o2)C(=O)Cc2ccc(F)cc2)c2cc(OCCCO)ccc2N1C(=O)Cc1ccc(OC)cc1 (stereo partly specified) | -0.0409
25 | CCOC(=O)NN=C1C[C@@H](O)[C@@H](O)[C@@H]2[C@@H]3C(=O)N(C[C@@H]4CCCO4)C(=O)[C@@H]3CC[C@@H]12 | -0.0786
26 | COc1ccc(-c2nc3c(c4c2C[C@H](C)OC4)CN(CCC(C)C)CC3)cc1 | -0.123
27 | CO[C@@H]1COC(=O)[C@@H]2CCCN2C(=O)[C@@H](C)COC(=O)[C@H](COCc2ccccc2)NC(=O)CC=C[C@H]1C | -0.112
28 | CCN1C(=O)[C@H]2[C@H]3[C@H](O)[C@H](O)CC(=NOC(C)CN4CCCCc5nc(C)c(C)cc54)[C@@H]3CC[C@H]2C1=O (stereo partly specified) | -0.138
29 | CCc1cc2c(nc1CC)CCN(CCC(C)=NO[C@@H](C)c1cc(-c3c(C)cc(C)cc3C)no1)C2 | -0.126
30 | CO[C@H]1O[C@H](CO)[C@@H](OC(=O)Nc2ccc3c(c2)OCO3)[C@H](OC(=O)Nc2ccccc2-c2ccccc2)[C@@H]1OC(=O)Nc1ccccc1-c1ccccc1 | -0.0238
31 | COC(=O)[C@@]1(Cc2ccc(F)cc2)[C@H]2c3cc(C(=O)N(C)C)n(Cc4ccc(OC)c(OC)c4)c3C[C@H]2CN1C(=O)c1ccccc1 | 0.184
